# Data: PubChem BioAssay (NCI)
# Where “and” joins values, the source holds several entries; their conditions need not be identical. Equal entries are not always repeated. About 83,000 compounds went through this panel and 20% of them were active in at least one assay; those are over-represented in the sample as a whole.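 Note: values are percent growth. 100 is the growth of untreated cells, values between 100 and 0 indicate rising inhibition; between -100 and 0 indicates cell death.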 A number with no mark means an inactive call. Calls of active or inactive are those of the source. Rule for the calls: active = growth percent below 10; inactive = the rest.
# Tested on: HL-60(TB) leukemia
# Assay: NCI-60 one-dose screen, 48 h (100 = growth as untreated, 0 = no growth, -100 = all killed)
# Conditions: 10 µM unless noted
row,SMILES,growth
1,COc1ccc(S(=O)(=O)c2ccc(F)cc2)cc1,105%
2,Cc1cccc(C)c1NC(=O)CN(CC(C)C)CC(O)COc1ccccc1 (stereo not given),98%
3,COC(=O)CNC(=O)[C@H](Cc1ccccc1)NCc1ccncc1,88.6%
4,O=C1/C(=C/c2ccccc2[N+](=O)[O-])Cc2ccccc21,31.7% and 63.7%
5,COc1cc(OC)c(C(=O)/C=C/c2ccc(C(F)(F)F)cc2)c(OC)c1,45.1%
6,Cc1ccc(NC(=O)COC(=O)c2ccc(S(=O)(=O)N3CCCCCC3)cc2)cc1,85.9%
7,CCOc1ccccc1/C=N\N=C\c1ccccc1O,30.6%
8,O=C1c2cccnc2-c2nccc3c2c1nc1cc(Br)ccc13,-68.1% (active) and -56.3% (active)
9,NS(=O)(=O)c1cnccc1Oc1cccc2cccnc12,89.5%
10,COc1ccc(OC)c(C(=O)/C=C/c2cc3c(c(OC)c2OC)OCO3)c1,48.6%
11,COc1cc(OC)c(/C=C/C(=O)c2c(OC)cc(OC)cc2OC)c(OC)c1,-25.1% (active)
12,COc1ccc2c(c1)c(-c1noc(C(=O)c3cn(C)c4ccc(Br)cc34)n1)cn2C,84.4%
13,Cc1cc(N2CCCC2)nc(N(CCNc2ccnc3cc(Cl)ccc23)Cc2ccco2)n1,-52.8% (active)
14,O=C(/C=C/c1ccc(F)cc1)c1ccc(Nc2nc(NCCO)nc(Nc3ccc(Cl)cc3)n2)cc1,98.6%
15,COc1ccc(-n2c(C)nc3c(c(C)nn3-c3ccccc3)c2=O)cc1,-18.3% (active)
